Experimental data as given in PubChem BioAssay AID1851 (National Center for Advancing Translational Sciences (NCATS), 2009).
Hit rate of the full screen: of about 16,000 compounds, about 2,600 (16%) were called active. About 20% were inconclusive and are not listed. A selection follows. Values without a mark were called inactive. The call rests on the fitted dose curve; in most records, active means well fitted curve in the direction sought with a large enough effect; inconclusive means small, poorly fitted or top-dose-only effect, or effect the other way; inactive means no such curve, though single readings can be large or run the other way.

Molecular target: Cytochrome P450 2D6 (Homo sapiens) (UniProt P10635)
Sequence (P10635 whole entry, looked up): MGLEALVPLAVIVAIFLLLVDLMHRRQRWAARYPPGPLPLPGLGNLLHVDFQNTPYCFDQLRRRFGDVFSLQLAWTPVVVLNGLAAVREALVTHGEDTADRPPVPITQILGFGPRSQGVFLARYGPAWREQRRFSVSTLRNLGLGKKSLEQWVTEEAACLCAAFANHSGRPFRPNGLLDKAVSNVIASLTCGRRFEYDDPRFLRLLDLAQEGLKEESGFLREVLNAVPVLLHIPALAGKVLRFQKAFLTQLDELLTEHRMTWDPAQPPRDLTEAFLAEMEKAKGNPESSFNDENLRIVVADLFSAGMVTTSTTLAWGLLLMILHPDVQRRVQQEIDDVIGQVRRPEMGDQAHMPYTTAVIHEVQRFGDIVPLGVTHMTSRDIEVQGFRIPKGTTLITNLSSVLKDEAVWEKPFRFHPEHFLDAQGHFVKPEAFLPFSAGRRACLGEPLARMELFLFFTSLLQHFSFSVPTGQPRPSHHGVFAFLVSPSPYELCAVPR
Assay: Cytochrome panel assay with activity outcomes
Conditions: recombinant CYP, pro-luciferin dealkylation, luminescence, p450-cyp2d6; series mostly up to 57.1 µM; activity, negative = inhibition: at the top concentration
On the % scale 0 is the no-effect control and ±100 the full control effect.

SMILES | activity, negative = inhibition | AC50
Cc1ccc(S(=O)(=O)N[C@@H]2COC(=O)C/C=C\[C@H](C)COC(=O)N[C@@H](C)C(=O)C/C=C\[C@H]2C)cc1 | 2.75% [at 11.4 µM] | 
CCc1sc(-c2c(C#N)c(N)nc3c2CCCCCC3)cc1[N+](=O)[O-] | -11.8% | 
CCCCNC(=O)Cc1coc2ccc3ccccc3c12 |  | 10 µM (active)
CCC(=O)NC(NC(=O)CC)C(Cl)Cl | 6.76% | 
COC(=O)[C@@H](NC(=O)Nc1ccc(C(C)=O)cc1)C(C)C | 15.7% | 
COc1ccc(C(=O)c2c[nH]c(C(=O)NCc3cccs3)c2)cc1 | 3.32% | 
COc1cccc(Nc2ncc3ncc(=O)n(C)c3n2)c1 | -4.79% | 
O=C(Cc1ccc(Cl)cc1)Nc1cccc(-c2nnc(-c3ccco3)o2)c1 | -9.85% | 
CC(=O)[C@@H](C)CCO[C@@]1(C)OCC[C@@H]1C | 0.323% [at 11.4 µM] | 
N[C@@](CC(=O)O)(Cc1ccccc1)C(=O)O | 7.77% [at 11.4 µM] | 
c1cncc(-c2cc(-c3cc(-c4cccnc4)n[nH]3)[nH]n2)c1 | -12.7% [at 11.4 µM] | 
Cc1ccc(NCCC(=O)c2ccc(Cl)cc2)cc1C | -13% | 
NCC(=O)Nc1ccccc1 | -0.269% [at 11.4 µM] | 
O=C(Cc1ccccc1I)Nc1ccccc1 |  | 20 µM (active)
CCCCc1ccc(-c2nc(NC(=O)C3C4CCC(O4)C3C(=O)O)sc2C)cc1 (stereo unspecified) | -28.7% | 
Cc1ccc(C(=O)N2CCN(c3ccc(C(F)(F)F)cn3)CC2)cc1 | -23.2% | 
COc1cc2nc(N3CC=[N+](C(=O)c4ccco4)CC3)nc(N)c2cc1OC | -10% | 
O=S(=O)(c1ccc(F)cc1)N1CCCC(CO)C1 (stereo unspecified) | 2.41% | 
CCSc1c(C(=O)NC)ccc2c1C(=O)c1ccccc1C2=O | -22.2% | 
CSc1nncc(/C(C)=N\Nc2ccccc2)n1 | -6.12% | 
Cc1nn(-c2ccc(F)cc2)c(Cl)c1/C=C(\CCC(=O)O)c1nc2ccccc2s1 | -5.38% | 
CN1CCN(c2ncc3nc(-c4cc(F)cc(F)c4)c(=O)n(C4CC4)c3n2)CC1 | -3.22% | 
CC(=O)[C@@]1(O)CC[C@H]2[C@H]3C[C@@H](C)C4=CC(=O)C=C[C@]4(C)[C@@]3(F)[C@@H](O)C[C@]21C | -0.238% [at 25.6 µM] | 
COc1cc(/C=C2\SC(=S)N(Nc3ccccc3)C2=O)cc(OC)c1OC | -10.3% | 
CC1(C)O[C@@H]2O[C@H]([C@H](O)CO/N=C3/[C@H]4O[C@@H]4[C@@H](O)[C@H]4[C@H]3CCn3c(=O)n(-c5ccccc5)c(=O)n34)[C@@H](O)[C@@H]2O1 | 7.2% [at 11.4 µM] | 
O=C(O)/C=C\C(=O)Nc1ccc2c(c1)C(=O)c1cc(F)ccc1-2 | -18.3% [at 11.4 µM] | 

SMILES | activity, negative = inhibition | AC50
Cc1cc(C)cc(-n2nnnc2SCC(=O)Nc2nc(-c3ccc(Cl)cc3)cs2)c1 | -11.9% | 
CN(Cc1ccccc1)Cn1ccnc1 |  | 0.794 µM (active)
COC(=O)c1ccc(N2CCN(c3ccccc3)CC2)c(NC(=O)C2CC2)c1 | 10.2% | 
NS(=O)(=O)c1ccc(NCc2cnc3ccccc3n2)cc1 | 16.5% [at 11.4 µM] | 
O=C1N=C(N2CCC(Cc3ccccc3)CC2)S/C1=C/c1cn[nH]c1-c1ccccc1 | -18.3% | 
Cc1cnc(CNc2ccnc(-c3ccoc3)n2)cn1 | -4.01% | 
CN1CCc2c(c3c(n2C)CCN(C)[C@H]3c2ccccc2F)[C@@H]1c1ccccc1F | 5.51% | 
CCOc1ccc(-n2c(SCC(=O)Nc3ccc(OC)cc3OC)nc3c(c2=O)SCC3)cc1 |  | 2.24 µM (active)
Cc1cccc(C)c1NC(=O)[C@H](C)N | -0.835% [at 25.6 µM] | 
Cc1ccc(-c2nnc(C)c(N3CC(C)OC(C)C3)n2)cc1 (stereo unspecified) | 1.15% | 
Oc1ccc([C@@H]2CNCc3sccc32)cc1O | -12.1% | 
C=CCc1ccccc1OC[C@H](O)CNC(C)C |  | 6.31 µM (active)
O=C(NCC1CCCO1)c1ccc2c(=O)n(Cc3ccco3)c(SCC(=O)N3CCCC3)nc2c1 (stereo unspecified) | -11.9% | 
Cc1ccc(S(=O)(=O)NC(=O)Nc2ncn[nH]2)cc1 | 4.38% [at 11.4 µM] | 
C[C@@H](C(=O)Nc1ccc2ccccc2c1)[C@H]1C[C@]1(C)[C@H](NS(=O)(=O)c1ccc2ccccc2c1)c1ccccc1 |  | 3.16 µM (active)
O=C(Cn1cnc([N+](=O)[O-])c1)NCc1ccc(F)cc1 | -12.5% | 
CO[C@@H]1COC(=O)[C@H]2CCCN2C(=O)[C@@H](C)COC(=O)C/C=C\[C@H]1C | -1.92% [at 11.4 µM] | 
COc1ccc(NC(=O)N2CCC3(CC2)CCN(C(=O)c2cnccn2)CC3)cc1 | -1.61% | 
CCN(CC)CCN1C(=O)C(=O)/C(=C(/O)c2ccc(OC)cc2)C1c1cccs1 (stereo unspecified) |  | 14.1 µM (active)
O=C(Nc1ccccc1)N[C@H]1C[C@H](C(=O)O)Nc2cc(Cl)cc(Cl)c21 |  | 12.6 µM (active)
Cc1nn(C)cc1CNC(=O)CCC(=O)O | -3.76% | 
O=C(O)/C(Cc1ccc([N+](=O)[O-])cc1)=N/O | 6.05% [at 11.4 µM] | 
N[C@@H](Cc1ccccc1)C(=O)O | 4.66% [at 11.4 µM] | 
C=C1CC[C@H](O)C/C1=C/C=C1\CCC[C@]2(C)[C@H]1CC[C@H]2[C@@H](C)/C=C\[C@@H](C)C(C)C | 1.8% [at 25.6 µM] | 
O=C(O)c1ccc(OCc2ccccc2)c(Cl)c1 | 4.91% [at 11.4 µM] | 
